Laboratory results: PubChem BioAssay (NCATS)
Results filed as inconclusive are left out. A number with no mark means an inactive call. Calls of active or inactive are those of the source. The call rests on the fitted dose curve; in most records, active means well fitted inhibition curve with a large enough effect; inconclusive means small, poorly fitted or top-dose-only effect; inactive means flat fitted curve, though single readings scatter.

These molecules were tested on ECU (assay: qHTS profiling for inhibitors of Plasmodium falciparum proliferation (AID 504749; further: nearly all actives have a fitted effect of over 60% in size;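 on activity, negative = inhibition: 0% = DMSO vehicle and full inhibition = artemisinin control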)). Conditions: P. falciparum in erythrocytes, SYBR Green DNA, 72 h; series mostly up to 28.7 µM; activity, negative = inhibition: at the top concentration.
Procedure, shortened: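 P. falciparum-infected erythrocytes (0.3% parasitemia, 2.5% hematocrit) incubated with compound 72 h at 37 C, 5% CO2. Parasite DNA detected by SYBR Green after lysis, overnight at room temperature; normalised to 0.29 uM artemisinin and DMSO.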
Potency means the concentration at half of the fitted maximal effect.

Going from `COc1ccc(OC)c(C(O)C(C)N)c1` (centres undefined) to `CCC(N)Cc1c[nH]c2ccccc12` (centres undefined), the “activity, negative = inhibition” value falls from 3.52% to -8.56%.

Compared with `CCON=O`, `CC(C)CCON=O` is lower in “activity, negative = inhibition” value: 1.92% for the first, 0.152% for the second.

Compared with `CCCCCl`, `CCCCNCC(O)c1ccc(O)cc1` (centres undefined) is lower in “activity, negative = inhibition” value: 6.89% for the first, -2.97% for the second.

Going from `COC([CH2][Hg])CNC(=O)c1ccccc1OCC(=O)O` (centres undefined) to `O=C(CS(=O)C(c1ccccc1)c1ccccc1)NO` (centres undefined), the “activity, negative = inhibition” value falls from 12.7% to -2.31%.

Compared with `CC(C)(O)C1C2OC(=O)C1C1(O)CC3OC34C(=O)OC2C14C` (centres undefined), `C=CCN1CCC23c4c5ccc(O)c4O[C@H]2C(=O)CC[C@@]3(O)C1C5` (some centres undefined) is lower in “activity, negative = inhibition” value: 12.5% for the first, -1.19% for the second.

First: O=C1C2CC=CCC2C(=O)N1SC(Cl)(Cl)Cl (centres undefined)
Second: CC(=O)O[C@H]1CC[C@H]2[C@@H]3CCC4=CC(=O)CCC4=C3C=C[C@]12C
The “activity, negative = inhibition” value of the first is higher: -1.28% for the first, -1.47% for the second.

Compared with `N#CN`, `S=C=S` is lower in “activity, negative = inhibition” value: 11.6% for the first, 6.13% for the second.

Compared with `O=C1CCCCC1CN1CCCCC1` (centres undefined), `O[C@H]1[C@H]2[C@H](O)CCCN2C[C@H]1O` is higher in “activity, negative = inhibition” value: 6.6% for the first, 8.78% for the second.

Going from `O=[N+]([O-])C(Br)(CO)CO` to `CCCC(=O)OC(C(Cl)(Cl)Cl)P(=O)(OC)OC` (centres undefined), the “activity, negative = inhibition” value falls from 3.63% to -9.02%.

Compared with `COc1ccc2c3c1O[C@H]1C(=O)CC[C@H]4[C@@H](C2)N(C)CC[C@]314`, `C=CCN1CC[C@]23c4c5ccc(O)c4O[C@H]2[C@@H](O)C=C[C@H]3[C@H]1C5` is higher in “activity, negative = inhibition” value: -0.787% for the first, 4.98% for the second.

First: CCCCCCCCOC(=O)c1ccccc1C(=O)OCCCCCCCC
Second: C[N+]1(C)C2CCC1CC(OC(=O)c1c[nH]c3ccccc13)C2 (centres undefined)
The “activity, negative = inhibition” value of the first is higher: 3.28% for the first, -3.87% for the second.

Going from `O=C1CCO1` to `CCC1(c2ccccc2)C(=O)NC(=O)NC1=O`, the “activity, negative = inhibition” value falls from 2.09% to -4.1%.

Going from `O=c1[nH]cc(N(CCCl)CCCl)c(=O)[nH]1` to `COCC(C)N(C(=O)CCl)c1c(C)csc1C` (centres undefined), the “activity, negative = inhibition” value rises from -24.8% to 14.6%.

Compared with `C#CC(C)(O)CC` (centres undefined), `CC(=O)OO` is lower in “activity, negative = inhibition” value: 11.3% for the first, 5.62% for the second.

Compared with `[N-]=[N+]=CC(=O)OCC(N)C(=O)O` (centres undefined), `C[N+]1(C)CCCCC1COC(=O)C(O)(c1ccccc1)c1ccccc1` (centres undefined) is lower in “activity, negative = inhibition” value: 12.8% for the first, -0.65% for the second.

Compared with `FC(F)OC(F)(F)C(F)Cl` (centres undefined), `c1ccc2sc(SNC3CCCCC3)nc2c1` is lower in “activity, negative = inhibition” value: 4.58% for the first, -3.69% for the second.

With `C[CH2][Hg][S]c1ccccc1C(=O)O` the Potency was 3.16 µM (active).
For `CN1C2CCC1CC(OC(c1ccccc1)c1ccc(Cl)cc1)C2` (centres undefined), the Potency was 6.31 µM (active).
With `C/C(=C\c1csc(C)n1)[C@@H]1C[C@@H]2O[C@]2(C)CCC[C@H](C)[C@H](O)[C@@H](C)C(=O)C(C)(C)[C@@H](O)CC(=O)O1` the Potency was 0.0045 µM (active).
`CC(C)(C)c1cc(O)ccc1O` was tested, and the Potency was 7.94 µM (active).
For `CNC1(c2ccccc2Cl)CCCCC1=O` (centres undefined), the Potency was “inactive”.

Compared with `COC1=CC=C2[C@H]3Cc4ccc(OC)c5c4[C@@]2(CCN3C)[C@H]1O5`, `O=S(=O)(O)c1cc(O)ccc1O` is higher in “activity, negative = inhibition” value: -11.2% [at 12.8 µM] for the first, -0.74% [at 12.8 µM] for the second.
